Lassa entry inh = inhibitors of Lassa virus binding or cell entry; Lassa virus pseudotype entry inhibition, cell reporter; Potency, µM (series often up to 37.9 µM), without a hit: at the highest dose activity change, negative = inhibition, hits mostly inhibitors; 300,000 compounds, 1.2% hits; calls by dose curve; tested in HEK293 cells; note: potency is the fitted concentration of half-maximal effect; nearly all actives have a fitted effect of over 50% in size
Pf growth 96h = inhibits malaria parasite growth, 96 h; P. falciparum luciferase reporter growth, 96 h; AID 504834; Potency, µM (top dose mostly 28.7 µM), inactives show at the top dose activity change, negative = inhibition, usual class: inhibitors; 320,000 compounds, 6.9% hits; note: potency is the fitted concentration of half-maximal effect
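Luminescence readout: decreased luciferase signal marks inhibited growth of reporter-expressing P. falciparum in infected red cells (2% hematocrit, 0.05% parasitemia final), exposed to compound two generations (96 h, 37 C, 5% CO2).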
Pf growth 48h = inhibits P. falciparum growth in the first generation, 48 h; P. falciparum luciferase growth in erythrocytes, 48 h; AID 504832; Potency, µM (titrated, usually from 28.7 µM), for the others: at the top dose activity change, negative = inhibition, actives largely listed as inhibitors; 310,000 compounds, 5.9% hits; note: potency is the fitted concentration of half-maximal effect
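Compounds are pin-transferred into medium, infected erythrocytes (2% hematocrit, 0.1% parasitemia final) are added, and plates sit one parasite generation at 37 C in 5% CO2. Detection reagent is then added and luminescence measured.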
MARV entry inh = Marburg virus entry inhibition; Marburg virus pseudotyped entry inhibition, cell reporter; Potency, µM (series often up to 37.8 µM), inactives show at the top dose activity change, negative = inhibition, actives largely listed as inhibitors; 300,000 compounds, 1.8% hits; calls by dose curve; tested in HEK293 cells; note: potency is the fitted concentration of half-maximal effect
HCMV inh = inhibitors of human cytomegalovirus | HFF cells, HCMV-luciferase reporter, 72 h; hits give low values | activity change, negative = inhibition, % at 57.5 µM | 410,000 compounds, 4.5% hits; in the data active = activity change below about -60%; inconclusive = no clear call, values can overlap the other calls; inactive = above about -39%
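Steps: HFFs plated, 16 h 37C; compounds added; HCMV-luciferase added to MOI 1 PFU/cell; 72 h 37C; OneGlo reagent, 5 min room temperature; luminescence read, normalized to controls.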
HCV inhibitor = inhibitors of hepatitis C virus infection | Huh7.5.1 HCVcc-Cre infection, luciferase reporter, 44 h | Potency, µM (top dose mostly 41.8 µM), for inactives: top-dose activity change, negative = inhibition, hits mostly inhibitors | 340,000 compounds, 3.4% hits; note: potency is the fitted concentration of half-maximal effect
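A cell-based infection assay in which seeded cells (1,000 per well) receive test compound after 4 h, are inoculated with HCVcc-Cre at approximately 0.5 moi, and are incubated 44 h before luminescence detection.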
The depositor's hits bear a star; [ ] = another dose, or the depositor's remark. Rows were chosen to be rich in hits. Some 14% of all compounds tested hit in one or more screens of this group. Unless noted, calls come from the whole dose curve; as a rule, active = well fitted inhibition curve with a large enough effect; inconclusive = small, poorly fitted or top-dose-only effect, or another doubt; inactive = no such curve, though single readings can be large or run the other way. % is set by controls: 0 for no effect and ±100 for the full control effect.

For Cc1ccccc1Nc1nc(N)nc(CSc2nc3ccccc3s2)n1 the results were Lassa entry inh inconclusive, Pf growth 96h inconclusive, Pf growth 48h -26%, MARV entry inh -2%, HCMV inh -5 and HCV inhibitor inconclusive.
Screening CC(=O)c1cc(-c2ccccc2)n(CCC(=O)NC2CCCCCCC2)c1C returned Lassa entry inh 6%, Pf growth 96h inconclusive, Pf growth 48h inconclusive, MARV entry inh -67%, HCMV inh -33 and HCV inhibitor inconclusive.
COc1ccc(OCC(O)CN2CCOCC2)cc1 (stereo not drawn) was read as Pf growth 96h 26%, Pf growth 48h inconclusive, HCMV inh 20 and HCV inhibitor 2%.
`CCOC(=O)[C@]12Cc3cc(OC)ccc3[C@H]1N(C1CCCCC1)C(=O)c1ccccc12` gave HCMV inh -101*.
Screening CCOC(=O)N1CCN(c2c(NCC3CCN(Cc4cccc(C)c4)CC3)c(=O)c2=O)CC1 returned Pf growth 96h 6.6µM*, Pf growth 48h 8%, MARV entry inh 6%, HCMV inh 1 and HCV inhibitor -25%.
`CCc1ccc(/C=C2\SC(=S)N(CCC(=O)NCCCN3CCOCC3)C2=O)cc1` gave Lassa entry inh 4%[46.1 µM], Pf growth 96h inconclusive, Pf growth 48h 5%, MARV entry inh inconclusive, HCMV inh -74* and HCV inhibitor -24%.
CCN(c1cc(C)cc(C)c1)S(=O)(=O)c1nnc(NC(=O)c2ccco2)s1 was read as Lassa entry inh -10%[46.1 µM], Pf growth 96h 12µM*, Pf growth 48h -12%, HCMV inh -21 and HCV inhibitor 6%.
`Cc1cccc(CSCCNC(=O)C2CCN(S(=O)(=O)Cc3ccccc3)CC2)c1` gave Lassa entry inh -29%[46.1 µM], MARV entry inh -17%[46.1 µM] and HCMV inh 3.
Screening CCN1CCCC1CNC(=O)c1cc2c(-c3cccc(OC)c3)nn(C)c2s1 (stereo not drawn) returned Lassa entry inh inconclusive, Pf growth 96h 5.9µM*, Pf growth 48h inconclusive, MARV entry inh inconclusive, HCMV inh -23 and HCV inhibitor inconclusive.
O=C(NCc1ccco1)c1ccc(Br)s1 was read as Lassa entry inh inconclusive, Pf growth 48h -7%, MARV entry inh 4%, HCMV inh -1 and HCV inhibitor -9%.
Screening CCOC(=O)c1cnc(-n2nc(C)cc2C)nc1Nc1ccc(O)cc1 returned Pf growth 96h 2.6µM*, Pf growth 48h inconclusive, HCMV inh -8 and HCV inhibitor inconclusive.
`O=C(CCCN1C(=O)/C(=C/c2ccccc2)SC1=S)Nc1ccccc1O` gave Lassa entry inh 7%, Pf growth 96h 136%, Pf growth 48h -1%, MARV entry inh inconclusive, HCMV inh -100* and HCV inhibitor inconclusive.
For Cn1nc(CC(=O)NCc2ccc(F)cc2)c2ccccc2c1=O the results were Pf growth 96h inconclusive, HCMV inh inconclusive and HCV inhibitor 11µM*.
CCOCCCn1c(=NC(=O)c2ccco2)c(C(=O)OCC)cc2c(=O)n3cccc(C)c3nc21 was read as Pf growth 96h inconclusive, Pf growth 48h 0%, HCMV inh -8 and HCV inhibitor 11µM*.
For Cc1oc(C)c2c(=O)ccc3c(c12)OC(N)=C(C#N)C3c1ccc(F)cc1 (stereo not drawn) the results were Lassa entry inh -13%, Pf growth 96h -2%[5.75 µM], Pf growth 48h 13µM*, MARV entry inh 1%, HCMV inh -28 and HCV inhibitor -2%.
Screening CC(=O)c1ccc2cccc3c2c1N=CN3C returned Lassa entry inh -1%, Pf growth 96h 32%, Pf growth 48h -29%, MARV entry inh 5%, HCMV inh -63* and HCV inhibitor -10%.
Cc1ccc(C)c(S(=O)(=O)N2CCN(C(=O)C3CCN(c4ncnc5sc(C)c(C)c45)CC3)CC2)c1 was read as Lassa entry inh inconclusive, Pf growth 96h inconclusive, Pf growth 48h 5.2µM*, MARV entry inh inconclusive, HCMV inh -67* and HCV inhibitor 11µM*.
Cc1ccc(CN(Cc2ccco2)c2cnc(S(C)(=O)=O)nc2C(=O)Nc2ccc(Br)cc2)o1 was read as Lassa entry inh 8%[46.1 µM], MARV entry inh inconclusive and HCMV inh 5.
`COc1ccc(S(=O)(=O)Cc2ccc(C(=O)N3CCN(c4cccc(C)c4C)CC3)o2)cc1` gave Pf growth 96h 0%, Pf growth 48h inconclusive, HCMV inh -26 and HCV inhibitor inconclusive.
`O=S(=O)(c1ccc(Cl)s1)N1CCN(C/C=C/c2ccccc2)CC1` gave Lassa entry inh 23µM*, Pf growth 96h inconclusive, Pf growth 48h inconclusive, MARV entry inh inconclusive, HCMV inh -40 and HCV inhibitor -7%.
`Cc1cc(NC(=O)COC(=O)c2cccc(O)c2)no1` gave Pf growth 96h 18%, Pf growth 48h 26%, HCMV inh -65* and HCV inhibitor 13%.
For Cc1cc(C(F)F)n2nc(C(=O)Nc3ccc(F)c(Cl)c3)nc2n1 the results were Lassa entry inh 13%[46.1 µM], MARV entry inh inconclusive and HCMV inh inconclusive.
For COc1ccc(CN2C(=O)CN(C3CCCCCC3)C(=O)C2c2ccc(F)cc2)cc1 (stereo not drawn) the results were Lassa entry inh inconclusive, Pf growth 96h inconclusive, Pf growth 48h inconclusive, MARV entry inh -6%, HCMV inh -7 and HCV inhibitor inconclusive.
`COc1ccccc1-c1csc(C(C)(NC(C)=O)c2ccccc2)n1` (stereo not drawn) gave HCMV inh 37.
CCN1CCN(c2cc(C)c3cc(NC(=O)c4ccc(C)c(C)c4)ccc3n2)CC1 was read as Pf growth 96h inconclusive, Pf growth 48h 2.1µM*, HCMV inh -17 and HCV inhibitor inconclusive.
`COc1ccc(Br)c(C(=O)N2CCN(S(=O)(=O)c3cccs3)CC2)c1` gave Pf growth 96h 25%, Pf growth 48h 3.7µM*, HCMV inh -16 and HCV inhibitor 8%.
Screening CCN(CC(=O)Nc1ccc(OC)cc1)CC(=O)Nc1sc2c(c1C(=O)OC)CCCC2 returned Pf growth 96h -70%, Pf growth 48h inconclusive, HCMV inh inconclusive and HCV inhibitor 7.9µM*.
For Cn1ncc2c(O/N=C(\N)c3ccc(C(F)(F)F)cc3)ncnc21 the results were Pf growth 96h -19%, Pf growth 48h inconclusive, HCMV inh -19 and HCV inhibitor inconclusive.
Screening O=C(Nc1ccc(Oc2ccccc2)cc1)c1ccc(F)c(S(=O)(=O)N2CCN(c3cccc(Cl)c3)CC2)c1 returned Lassa entry inh inconclusive and HCMV inh -70*.
Screening CCCCOc1ccc(C(=O)OC2CC(C)N(C)CC2C)cc1 (stereo not drawn) returned Lassa entry inh 3%, Pf growth 48h inconclusive, MARV entry inh inconclusive, HCMV inh 2 and HCV inhibitor 4.5µM*.
Screening Cc1ccc(C(=O)N(C)Cc2ccc(N3CCOCC3)cc2)cc1S(=O)(=O)NCc1ccccc1 returned Pf growth 96h inconclusive, Pf growth 48h 10µM*, HCMV inh -4 and HCV inhibitor inconclusive.
